Test [1] can be described thus: CCTE_Shafer_MEA_acute_per_network_burst_spike_number_std: CCTE's Neural Acute Assay for Standard Deviation of Number of Spikes in a Network Burst, Shafer Lab (AID 2284020).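 Note: fitted for decrease in spike-number SD versus DMSO so actives lower it.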 In short, it runs like this:
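Primary rat cortical neurons on 48-well MEAs (16 electrodes/well) recorded at DIV 13 or 15: 40-min baseline, then 40 min with compound (0.03-40 uM), 37 C. Value is percent change in SD of spikes per network burst, relative to DMSO.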

Test [2] can be described thus: CCTE_Shafer_MEA_acute_per_network_burst_electrodes_number_mean: CCTE's Neural Acute Assay for Mean Number of Electrodes in a Network Burst, Shafer Lab (AID 2284021).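 Note: curves fitted for decreases only so hits reduce electrodes per burst.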 An outline of the steps:
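Percent change from baseline was computed as mean electrode count per network burst, comparing 40 min recordings before and during compound (0.03-40 uM) exposure. Cultures were rat cortical neurons at DIV 13 or 15, recorded on MEAs at 37 C with an adaptive 8x rms threshold.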

A short description of test [3]: CCTE_Shafer_MEA_acute_network_burst_percentage: CCTE's Neural Acute Assay for Percentage of Network Bursts, Shafer Lab (AID 2284022).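 Note: curves fitted for loss so actives lower network burst percentage.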 An outline of the steps:
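Network burst percentage (spikes in network bursts divided by total spikes) recorded at 37 C over 40 min baseline and 40 min after compound, 0.03-40 uM, in rat cortical cultures at DIV 13 or 15. Analysed as percent change from baseline versus DMSO.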

Test [4] can be described thus: CCTE_Shafer_MEA_acute_cross_correlation_area: CCTE's Neural Acute Assay for Area of Cross Correlation, Shafer Lab (AID 2284024).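 Note: area under pooled inter-electrode spike cross-correlation near zero lag as percent change from own baseline; curves fitted for loss of cross-correlation area so actives lower synchrony.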 An outline of the steps:
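Percent change in well-wide cross-correlation area (window around zero lag) between 40 min baseline and 40 min post-compound recordings, 37 C; rat cortical cultures on MEA at DIV 13 or 15, dosed 0.03-40 uM, wells needing >/= 10 active electrodes.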

The nature of test [5]: CCTE_Shafer_MEA_acute_cross_correlation_HWHM: CCTE's Neural Acute Assay for Cross Correlation at Half Width at Half Maximum, Shafer Lab (AID 2284026).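 For outcome: spontaneous network firing of rat primary cortical neurons on multiwell microelectrode arrays.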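 Note: percent change per well from pre-dose baseline in spike cross-correlogram half width; hits are a decrease in cross-correlogram half width relative to DMSO.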 In short, it runs like this:
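Per-well percent change in cross-correlogram half width at half maximum, derived from 40-min recordings before and after compound (0.03-40 uM) at 37 C. Cultures were rat cortical neurons, DIV 13 or 15, with adaptive spike detection at 8x rms.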

Test [6] in a line: CCTE_Shafer_MEA_acute_synchrony_index: CCTE's Neural Acute Assay for Synchrony, Shafer Lab (AID 2284027).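 Note: network synchrony index of spontaneous spiking in primary rat cortical neurons on MEAs; fitted for loss of signal so actives lower synchrony relative to DMSO.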 An outline of the steps:
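Spontaneous firing of mature rat cortical networks is captured extracellularly on microelectrode arrays at 37 C, with wells needing ≥10 active electrodes. Each compound (0.03-40 uM) is judged by the change in synchrony index from baseline over 40 min.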

The nature of test [7]: CCTE_Deisenroth_AIME_96WELL_CTox_Active: Cytotoxicity Assessment (CTOX) in CCTE's 96-well Estrogen Receptor Transactivation Assay with AIME metabolic competence (metabolism positive), Deisenroth Lab (AID 2284028; active = hit-call score of the fitted dose curve at least 0.9, where 1 is the maximum). In short, it runs like this: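 Chemicals (0.002–200 uM) were first incubated 2 h with alginate-immobilized phenobarbital/beta-naphthoflavone-induced male rat liver S9; conditioned medium then went onto VM7Luc4E2 cells for 24 h, with viability read by protease-substrate fluorescence, fitted bidirectionally.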

A short description of test [8]: CCTE_Shafer_MEA_dev_firing_rate_mean: CCTE's Neural Network Formation Assay for Mean Firing Rate, Shafer Lab (AID 2284031).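 For AC50: curve fitted for loss of firing so AC50 reflects decreased mean firing rate.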 An outline of the steps:
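Developing rat cortical networks on MEA plates undergo 12-day compound exposure. Firing frequency, averaged across active electrodes, is integrated as area under the curve over four recording days, referenced to DMSO.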

A short description of test [9]: CCTE_Shafer_MEA_dev_per_burst_spike_percent: CCTE's Neural Network Formation Assay for Percent of Spikes in a Burst, Shafer Lab (AID 2284032).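 For AC50: fitted as a decrease in burst spike percentage below DMSO baseline.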 An outline of the steps:
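Rat primary cortical neurons on 16-electrode MEA wells, dosed from plating day 0 for 12 days with renewal on DIV 5 and 9; spikes-in-bursts percentage averaged over bursting electrodes, collapsed as AUC across days 5, 7, 9, 12; loss direction versus DMSO.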

Test [10] in a line: CCTE_Shafer_MEA_dev_active_electrodes_number: CCTE's Neural Network Formation Assay for Number of Active Electrodes, Shafer Lab (AID 2284040; active = hit-call score of the fitted dose curve at least 0.9, where 1 is the maximum;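 for AC50: potency for loss of active electrodes versus DMSO so lower counts are hits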). In short, it runs like this: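 Rat cortical primary cultures, 1.5 x 10^5 cells/well, PEI-coated MEA, laminin drop. Continuous exposure DIV 0–12; full media/compound change DIV 5, 9. Readout: electrodes with mean firing ≥5 spikes/min; AUC across days; loss vs DMSO.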

Test [11] in a line: CCTE_Shafer_MEA_dev_burst_rate: CCTE's Neural Network Formation Assay for Burst Rate, Shafer Lab (AID 2284042).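 For AC50: potency for loss of burst rate below DMSO control.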 In short, it runs like this:
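Developmental network assay measuring how 12-day exposure of rat cortical neuron cultures alters bursting on extracellular MEA recordings. Values are AUC of well-mean burst rate across four recording days, relative to DMSO vehicle.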

Test [12] is described as follows: CCTE_Shafer_MEA_dev_bursting_electrodes_number: CCTE's Neural Network Formation Assay for Number of Bursting Electrodes, Shafer Lab (AID 2284043; active = hit-call score of the fitted dose curve at least 0.9, where 1 is the maximum;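 for AC50: potency is for loss of bursting electrodes relative to DMSO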). An outline of the steps: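 Primary rat cortical neurons were cultured on PEI-coated 48-well MEA plates (16 electrodes/well) and exposed from plating through day 12, with compound renewed at feeds on DIV 5 and 9. Electrodes bursting ≥1 per 2 min were counted on DIV 5, 7, 9, 12; trapezoidal AUC taken.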

Test [13] is described as follows: CCTE_Shafer_MEA_dev_per_burst_interspike_interval: CCTE's Neural Network Formation Assay for Burst Interspike Interval, Shafer Lab (AID 2284044).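 For AC50: potency for a decrease of within-burst interspike interval below DMSO level.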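 Note: mean spike spacing inside bursts as AUC over recordings on days 5 7 9 12.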 In short, it runs like this:
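Mean interspike interval within single-electrode bursts, averaged over bursting electrodes, from rat cortical cultures on MEA plates recorded on days 5, 7, 9 and 12. Continuous compound exposure from plating; trapezoidal AUC fitted downward relative to DMSO.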

Test [14] can be described thus: CCTE_Shafer_MEA_dev_burst_duration_mean: CCTE's Neural Network Formation Assay for Mean Burst Duration, Shafer Lab (AID 2284045).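 For AC50: curve fitted for loss meaning shorter burst duration than DMSO.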 An outline of the steps: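 Primary rat cortical neurons on PEI-coated 16-electrode MEA wells, exposed from plating through day 12 with compound renewed at DIV 5 and 9; spontaneous activity recorded days 5, 7, 9, 12. Well-mean burst duration collapsed as trapezoidal AUC, fitted for loss versus DMSO.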

Test [15] can be described thus: CCTE_Shafer_MEA_dev_interburst_interval_mean: CCTE's Neural Network Formation Assay for Mean Interburst Interval, Shafer Lab (AID 2284046).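 Note: well-mean interburst interval of bursting electrodes as AUC over four recording days; curve fitted for decrease in interburst interval relative to DMSO.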 In short, it runs like this: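 Network formation assay in primary rat cortical cultures, exposed from DIV 0 to 12. Mean interburst interval per well, integrated as AUC over four recordings.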
Test [16] is described as follows: CCTE_Deisenroth_AIME_384WELL_CTox_Active: Cytotoxicity Assessment (CTOX) in CCTE's 384-well Estrogen Receptor Transactivation Assay with AIME metabolic competence (metabolism positive), Deisenroth Lab (AID 2284037; active = hit-call score of the fitted dose curve at least 0.9, where 1 is the maximum;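 note: activity means signal loss indicating cell death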). An outline of the steps:
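VM7Luc4E2 breast cells received medium pre-incubated 2 h with chemical over alginate microspheres holding induced male Sprague Dawley rat liver S9; viability read 24 h later by protease-substrate fluorescence. Loss of signal, bidirectional fit, 0.002–200 uM.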

Test [17] is described as follows: CCTE_Deisenroth_AIME_384WELL_CTox_Inactive: Cytotoxicity Assessment (CTOX) in CCTE's 384-well Estrogen Receptor Transactivation Assay without AIME metabolic competence (metabolism negative), Deisenroth Lab (AID 2284039; active = hit-call score of the fitted dose curve at least 0.9, where 1 is the maximum;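 note: cell viability via live-cell protease substrate cleaved to fluorescent probe; cells exposed 24 h to medium preincubated 2 h with alginate-water beads without S9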). An outline of the steps:
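Fluorescence from a live-cell protease substrate, read after 24 h in VM7Luc4E2 cells, indicated viability. Test medium came from a 2 h AIME step without hepatic S9 (alginate-water microspheres); concentrations spanned 0.002 - 200 uM, single technical replicate per run.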

Records with an inconclusive call do not appear. Calls of active or inactive are those of the source. Rule for the calls, unless noted: active = hit-call score of the fitted dose curve at least 0.9, where 1 is the maximum; inactive = score below 0.9.

What is called AC50 is the concentration giving half of the maximal activity seen. `CCCCOC(=O)c1ccccc1C(=O)OCc1ccccc1`: the AC50 in test [1] is 5 µM (active); in test [2], 5 µM (active); in test [3], 8.11 µM (active); in [5] it was 6.42 µM (active); in test [6], 7.33 µM (active); in test [10], 22.7 µM (active). Besides, the half-maximal activity concentration (AC50) in test [12] is 50.5 µM (active). In addition, the compound was called inactive in test [4], in test [7], in [8], in test [9], in test [11] and in [13]. Moreover, the call in test [14] and in test [15] was inactive.

For `CC(C)(O)c1cnn2c(-c3ccc(F)c(-c4c(F)cccc4C#N)c3)cnc2n1`, the AC50 in test [1] was 3.97 µM (active); in test [2], 20 µM (active); in [3] it was 30.8 µM (active); in test [5] it was 3.97 µM (active); in [6], 35.8 µM (active); in test [9], 10 µM (active). Besides, the AC50 is 5.55 µM (active) in test [10] and 1.98 µM (active) in test [12]. Further, the outcome in test [4], in test [8], in [11], in test [13], in [14] and in test [15] was inactive.

For the compound `[Cl-].[Cl-].[Hg+2]`, the outcome in [1], in [3] and in test [4] was inactive. Further, the AC50 is 24.6 µM (active) in test [2]; 29.3 µM (active) in test [5]; 28.2 µM (active) in test [6]; 0.911 µM (active) in test [8]; 0.882 µM (active) in test [9]; 0.543 µM (active) in test [10]. For the same compound, the AC50 in test [11] is 0.923 µM (active); in test [12], 0.539 µM (active); in [13], 0.869 µM (active); in [14], 0.881 µM (active); in test [15], 0.318 µM (active).

As for `O=P(OCCCl)(OCCCl)OCCCl`, the outcome in [1], in test [2], in [3], in test [4], in test [5] and in [6] was inactive. Moreover, the compound was called inactive in [8], in test [9], in test [10], in test [11], in [12] and in test [13]. Further, the call in test [14] and in test [15] was inactive.

As for `O=C(N[C@H](c1ccccc1)[C@@H]1CN2CCC1CC2)c1c(Cl)ccc(C(F)(F)F)c1Cl`, the call in test [1], in test [2], in [3], in [4], in test [6] and in test [16] was inactive. The AC50 in test [5] was 18.5 µM (active).

Turning to `CCN(CC)N=O`, the compound was classed as inactive in test [1], in test [2], in test [3], in test [4], in test [5] and in test [6].

Regarding `CC(C)(C)C(O)(CCc1ccc(Cl)cc1)Cn1cncn1` (stereo unspecified), the compound was classed as inactive in test [1], in test [2], in test [3], in test [4], in [6] and in [8]. The outcome in test [11], in test [13], in [14] and in test [15] was inactive. Besides, the half-maximal activity concentration (AC50) in test [5] was 20 µM (active); in test [9], 15 µM (active); in test [10], 5.02 µM (active); in test [12], 5.5 µM (active).

With `Cc1cc(N=Nc2ccccc2C)ccc1N`, the compound was classed as inactive in [1], in test [2], in test [3] and in test [4]. In addition, the AC50 in [5] is 30.1 µM (active); in test [6], 28.7 µM (active); in test [16], 107 µM (active); in test [17], 103 µM (active).

As for `ClC1=C(Cl)[C@]2(Cl)[C@H]3[C@H]([C@@H]4C=C[C@H]3C4)[C@@]1(Cl)C2(Cl)Cl`, the compound was called inactive in test [1], in test [2], in test [3], in test [4], in test [5] and in test [6]. For the same compound, the AC50 in [8] is 3.92 µM (active); in test [9], 5.76 µM (active); in [10] it was 5.34 µM (active); in test [11], 5.95 µM (active); in test [12] it was 7.53 µM (active); in test [13], 6.26 µM (active). The AC50 in test [14] is 3.95 µM (active); in test [15], 7.62 µM (active).

Values taken from PubChem BioAssay (EPA / NIEHS).
